We go through 14 compounds from PubChem BioAssay.

Assay [1] can be described thus: hESC survival regulators, cell-based (AID 493140; call rule not given here;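 further: cells exposed to compounds for four days before counting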). Conditions: human embryonic stem cell survival screen; hits give high values.
Assay [2] can be described thus: Cy5 fluorescence interference with SSB-bound oligo, artefact control for HCV NS3 helicase inhibitor project, biochemical, NIH Clinical Collection, E. coli SSB (AID 743268; call rule not given here).
Assay [3] concerns the target Single-stranded DNA-binding protein (Escherichia coli (strain K12)) (UniProt P0AGE0). Nature of the assay: E. coli SSB displacement from DNA, counter-screen for HCV NS3 helicase inhibitor project, biochemical, fluorescence polarization, NIH Clinical Collection (AID 743271; in the data active means inhibition above about 28%). The settings on record: hits give high values, concentration not given here. Background: Counterscreens check selectivity or assay interference.

A short description of assay [4]: fluorescence interference in NS3h assay format, artefact control for HCV NS3 helicase inhibitor project, biochemical, NIH Clinical Collection (AID 743272; call rule not given here;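 further: HCV NS3 helicase with a Cy5 labelled single stranded DNA probe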). The settings on record: fluorescence interference counterscreen, hits give low values.
Assay [5] can be described thus: phospholipid biosynthesis inhibitors in animal cells, primary screen, cell-based, LOPAC library, screen 4 (AID 1347384; call rule not given here). The settings on record: phospholipid biosynthesis inhibition screen, at 10 µM.
Another assay relates to F380Y. Nature of the assay: modulators of BK channel variants, profiling panel, selectivity assay, cell-based, U2OS BacMam, thallium flux, beta subunits (AID 1259406).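 Further: initial slope of Thallos dye fluorescence rise after thallium is added; log ratio against the mean of 0.3% DMSO vehicle wells on the same plate.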 The settings on record: at 30 µM.
A further assay deals with F380Y/beta1. Described as above. Conditions: at 30 µM.
The test system of another assay is F380Y/beta2Delta. The assay is described as above. The settings on record: at 30 µM.
A further assay deals with F380Y/beta4. Described as above. Conditions: at 30 µM.
The target in assay [6] is Calcium-activated potassium channel subunit alpha-1 (Homo sapiens) + Leucine-rich repeat-containing protein 26 (Homo sapiens) (UniProt Q12791+Q2I0M4). Described as above. The settings on record: F380Y/Slo1WT/gamma1, at 30 µM.
Chain of Calcium-activated potassium channel subunit alpha-1 (Homo sapiens) + Leucine-rich repeat-containing protein 26 (Homo sapiens) (Q2I0M4 whole entry, looked up, one chain of several): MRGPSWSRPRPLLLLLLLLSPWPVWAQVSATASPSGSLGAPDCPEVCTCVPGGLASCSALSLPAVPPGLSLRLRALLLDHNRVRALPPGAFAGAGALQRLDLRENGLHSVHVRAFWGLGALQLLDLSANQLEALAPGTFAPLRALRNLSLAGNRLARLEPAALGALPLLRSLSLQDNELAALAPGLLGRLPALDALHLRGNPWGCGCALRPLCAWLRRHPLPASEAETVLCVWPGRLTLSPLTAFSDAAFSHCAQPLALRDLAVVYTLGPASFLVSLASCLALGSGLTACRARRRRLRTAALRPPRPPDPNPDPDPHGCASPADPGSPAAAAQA
The next assay concerns R275C. Described as above. Conditions: at 30 µM.
A further assay deals with R275C/beta1. Described as above. The settings on record: at 30 µM.
For the next assay, the system named is R275C/beta2Delta. Described as above. Conditions: at 30 µM.
The next assay has as its system R275C/beta4. The assay is described as above. The settings on record: at 30 µM.
The test system of a further assay is R275C/Slo1WT/beta2. Described as above. Conditions: at 30 µM.
The nature of assay [7]: growth inhibition of DIPG glioma cells, dose response, cell-based, JHH-DIPG-1, MIPE4.0, CellTiter-Glo, qHTS (AID 1347062; cut-off not given, nearly all actives have AC50 up to about 27 µM). The settings on record: JHH-DIPG-1 viability, CellTiter-Glo ATP luminescence.
Assay [8] in a line: growth inhibition of DIPG glioma cells, dose response, cell-based, SU-DIPG-XIII, MIPE5.0, CellTiter-Glo, qHTS (AID 1347064; cut-off not given, nearly all actives have AC50 up to about 23 µM). Conditions: SU-DIPG-XIII viability, CellTiter-Glo ATP luminescence.

Several values for one entry are separate records, joined by “and”; a condition that tells them apart may be missing. Equal entries are not always repeated. Values without a mark were called inactive. Inconclusive results are not listed. Activity calls are given as the source filed them.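 How the source made its calls, unless noted: active means thallium flux through the channel raised or lowered by more than 3 SD from vehicle-only wells, actives on both sides; inactive means the rest.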

Regarding `CC(C)NCC(O)COc1ccc(CC(N)=O)cc1` (configuration not stated), the survival in assay [1] is 4.33. For the same compound, the fluorescence ratio in [2] was 1.03; in [4] it was 0.98. Also, the inhibition in assay [3] is 0.29%. Besides, the compound was called inactive in assay [5]. Moreover, the log fold change Tl+ flux in the assay with F380Y was -0.0247; in the assay with F380Y/beta1, 0.000846; in the assay with F380Y/beta2Delta, 0.00577; in the assay with F380Y/beta4 it was 0.0375; in [6], -0.00874; in the assay with R275C, -0.00467. The log fold change Tl+ flux with R275C/beta1 was 0.0259; with R275C/beta2Delta, -0.0455; in the assay with R275C/beta4 it was 0.0424; in the assay with R275C/Slo1WT/beta2 it was 0.0165.

Turning to `C[C@H]1COc2c(N3CCN(C)CC3)c(F)cc3c(=O)c(C(=O)O)cn1c23`, the fluorescence ratio was 1.03 in [2] and 1 in [4]. Besides, the inhibition in [3] is -3.95%. For the same compound, the compound was called inactive in assay [7] and in [8]. Also, the log fold change Tl+ flux in the assay on F380Y was -0.012; with F380Y/beta1, 0.0152; with F380Y/beta2Delta, 0.0117; with F380Y/beta4 it was -0.0339; in assay [6], 0.00221; in the assay on R275C, -0.0297. For the same compound, the log fold change Tl+ flux with R275C/beta1 was 0.0187; with R275C/beta2Delta, -0.00628; with R275C/beta4, -0.0147; in the assay on R275C/Slo1WT/beta2, 0.0224.

On to `Cc1occc(=O)c1O`, for which the fluorescence ratio in assay [2] was 1; in assay [4] it was 0.97. In addition, the inhibition in assay [3] was -2.76%. Also, the log fold change Tl+ flux with F380Y was 0.00693; in the assay on F380Y/beta1, 0.0152; in the assay on F380Y/beta2Delta it was 0.00122; in the assay with F380Y/beta4, 0.0304; in assay [6], 0.0152; in the assay with R275C, -0.0195. For the same compound, the log fold change Tl+ flux with R275C/beta1 is -0.0131; with R275C/beta2Delta it was 0.041; in the assay on R275C/beta4, -0.00174; in the assay with R275C/Slo1WT/beta2 it was 0.0112.

As for `O=[N+]([O-])c1cccc2cn[nH]c12`, the fluorescence ratio in assay [2] is 0.99; in assay [4], 0.97. The inhibition in assay [3] was -2.76%. For the same compound, in [5], the outcome was inactive. Besides, the log fold change Tl+ flux in the assay with F380Y is 0.0311; with F380Y/beta1 it was 0.0616; in the assay with F380Y/beta2Delta, -0.000818; with F380Y/beta4 it was 0.0331; in [6], 0.0381; in the assay on R275C, -0.025. The log fold change Tl+ flux in the assay with R275C/beta1 was -0.0288; with R275C/beta2Delta, 0.0285; with R275C/beta4, 0.0112; with R275C/Slo1WT/beta2, -0.00893.

`O=c1ccc2ccc(O)c(O)c2o1`: the compound was classed as inactive in [7] and in [5].

For the compound `Cc1cccc(C)c1NC(=O)C1CCCCN1C` (configuration not stated), the values for the fluorescence ratio in [2] and in assay [4] were 0.96 and 0.95, respectively. Also, in assay [3], the inhibition was 1.97%. Besides, the log fold change Tl+ flux with F380Y is 0.0251; in the assay with F380Y/beta1 it was 0.0319; in the assay with F380Y/beta2Delta, 0.00729; in the assay with F380Y/beta4, 0.00629; in [6], 0.0131; in the assay with R275C, -0.0395. For the same compound, the log fold change Tl+ flux in the assay on R275C/beta1 is -0.0108; with R275C/beta2Delta, 0.00999; with R275C/beta4, -0.0225; in the assay with R275C/Slo1WT/beta2, -0.0173.

On to `COc1ccc(-c2cc(=O)c3c(OC)c(OC)c(OC)c(OC)c3o2)cc1OC`, for which the fluorescence ratio in assay [2] was 1.01; in assay [4], 0.96. Also, the inhibition in assay [3] is -2.41%. For the same compound, the log fold change Tl+ flux in the assay with F380Y is 0.00321; in the assay with F380Y/beta1, 0.0362; with F380Y/beta2Delta, 0.0292; with F380Y/beta4, -0.0316; in assay [6] it was -0.341 (active); in the assay on R275C, -0.784 (active). Also, the log fold change Tl+ flux in the assay on R275C/beta1 is -0.176 (active); with R275C/beta2Delta, -0.278 (active); in the assay on R275C/beta4 it was -0.242 (active); with R275C/Slo1WT/beta2 it was -0.0213.

`CC(C(=O)O)c1ccc(-c2ccccc2)c(F)c1` (configuration not stated): in assay [1], the survival was 4.67. The fluorescence ratio in assay [2] is 0.95 and 0.99; in [4], 0.9 and 0.98. The inhibition in assay [3] was 6.83% and 0.29%. The call in assay [7] and in [8] was inactive. For the same compound, the log fold change Tl+ flux with F380Y was 0.0247; in the assay on F380Y/beta1, 0.0374; in the assay with F380Y/beta2Delta, -0.00435; with F380Y/beta4, 0.0328; in [6] it was 0.0464; with R275C, -0.0123. Also, the log fold change Tl+ flux with R275C/beta1 was 0.0432; in the assay with R275C/beta2Delta, 0.0621; with R275C/beta4, 0.0279; in the assay on R275C/Slo1WT/beta2, 0.0126.

Consider `CC[C@H]1OC(=O)[C@H](C)[C@@H](O[C@H]2C[C@@](C)(OC)[C@@H](O)[C@H](C)O2)[C@H](C)[C@@H](O[C@@H]2O[C@H](C)C[C@H](N(C)C)[C@H]2O)[C@](C)(OC)C[C@@H](C)C(=O)[C@H](C)[C@@H](O)[C@]1(C)O`, for which the fluorescence ratio was 1.06 in [2] and 0.99 in assay [4]. The inhibition in assay [3] is -3.18%. Further, in assay [7], the call was inactive. Besides, the log fold change Tl+ flux is 0.0307 in the assay on F380Y; 0.0264 in the assay on F380Y/beta1; -0.0353 in the assay with F380Y/beta2Delta; 0.00789 in the assay on F380Y/beta4; -0.0843 in [6]; -0.104 with R275C. The log fold change Tl+ flux in the assay with R275C/beta1 is -0.0277; in the assay with R275C/beta2Delta, 0.033; with R275C/beta4, -0.0137; in the assay with R275C/Slo1WT/beta2, -0.00092.

Consider `CCCCC(=O)N(Cc1ccc(-c2ccccc2-c2nn[nH]n2)cc1)[C@H](C(=O)O)C(C)C`, for which the fluorescence ratio is 1.07 in assay [2] and 1.05 in assay [4]. Further, the inhibition in [3] is 4.52%. In addition, the log fold change Tl+ flux is 0.0751 with F380Y; -0.0013 with F380Y/beta1; 0.0113 in the assay on F380Y/beta2Delta; -0.00671 with F380Y/beta4; 0.0422 in assay [6]; -0.0315 with R275C. Also, the log fold change Tl+ flux is 0.0112 with R275C/beta1, 0.014 with R275C/beta2Delta, 0.0104 in the assay on R275C/beta4 and 0.0346 in the assay on R275C/Slo1WT/beta2.

On to `CCc1ccc(CCOc2ccc(CC3SC(=O)NC3=O)cc2)nc1` (configuration not stated), for which the results for the fluorescence ratio in assay [2] and in assay [4] were 1.03 and 0.9, respectively. In addition, the inhibition in [3] is 3.75%. In addition, the call in [7] and in assay [8] was inactive. For the same compound, the log fold change Tl+ flux with F380Y is 0.00439; in the assay with F380Y/beta1 it was 0.0033; in the assay with F380Y/beta2Delta, 0.0296; in the assay on F380Y/beta4 it was 0.017; in assay [6], 0.0101; in the assay with R275C, -0.057. The log fold change Tl+ flux in the assay with R275C/beta1 was -0.028; in the assay with R275C/beta2Delta it was -0.0196; in the assay with R275C/beta4 it was -0.028; with R275C/Slo1WT/beta2, -0.0116.

`Nc1ncnc2c1ncn2[C@@H]1O[C@H](CO)[C@@H](O)[C@@H]1O`: the fluorescence ratio in assay [2] and in [4] was 1 in each case. In addition, in [3], the inhibition is -1.24%. In addition, the compound was classed as inactive in assay [8]. The log fold change Tl+ flux was -0.000678 in the assay on F380Y; 0.0507 with F380Y/beta1; 0.00163 in the assay with F380Y/beta2Delta; 0.0319 in the assay with F380Y/beta4; 0.0271 in [6]; 0.00664 with R275C. For the same compound, the log fold change Tl+ flux is -0.0305 in the assay on R275C/beta1, -0.0267 with R275C/beta2Delta, 0.00861 with R275C/beta4 and 0.0175 in the assay on R275C/Slo1WT/beta2.

On to `COC(=O)[C@H](c1ccccc1Cl)N1CCc2sccc2C1`, for which the fluorescence ratio in [2] and in assay [4] was 1 each time. For the same compound, in [3], the inhibition was 3.34%. In addition, the result in [7] and in assay [8] was inactive. The log fold change Tl+ flux in the assay with F380Y was -0.0366; in the assay with F380Y/beta1, 0.0174; in the assay with F380Y/beta2Delta, -0.0129; with F380Y/beta4, 0.0282; in [6], -0.0336; in the assay on R275C it was 0.027. Moreover, the log fold change Tl+ flux with R275C/beta1 is -0.0372; in the assay on R275C/beta2Delta, -0.0599; in the assay on R275C/beta4 it was -0.038; in the assay with R275C/Slo1WT/beta2, -0.0324.

Turning to `CNCCC(Oc1ccc(C(F)(F)F)cc1)c1ccccc1` (configuration not stated), in [1], the survival is 3.58. In addition, the fluorescence ratio is 1.04 in assay [2] and 1.03 in [4]. Further, the inhibition in assay [3] was -2.76%. Further, in assay [5], the outcome was inactive. Further, the log fold change Tl+ flux is 0.129 (active) in the assay with F380Y; 0.157 (active) in the assay with F380Y/beta1; 0.189 (active) in the assay on F380Y/beta2Delta; 0.225 (active) with F380Y/beta4; 0.0464 in [6]; -0.0214 in the assay with R275C. The log fold change Tl+ flux in the assay on R275C/beta1 was 0.297 (active); in the assay with R275C/beta2Delta, 0.0608; in the assay with R275C/beta4, 0.301 (active); in the assay with R275C/Slo1WT/beta2, 0.0335.

A word on the inhibition: it is the relative decrease from the control value, in per cent.
